# PubChem BioAssay (EPA / NIEHS)
# Where “and” joins values, the source holds several entries; their conditions need not be identical. Equal entries are not always repeated. Results filed as inconclusive are left out. More than one record can exist for a structure, and the calls need not agree. Calls of active or inactive are those of the source. How the source made its calls, unless noted: active means hit-call score of the fitted dose curve at least 0.9, where 1 is the maximum; inconclusive means response in the unintended direction; inactive means score below 0.9.
# Legend:
# [1] = read-out: Cellular tumor antigen p53 (Homo sapiens) (UniProt P04637); assay: LTEA_HepaRG_TP53: Life Technologies and Expression Analysis (LTEA) Assay for Tumor Protein P53 (TP53) using HepaRG (AID 2283537; active means hit-call score of the fitted dose curve at least 0.9, where 1 is the maximum; inactive means score below 0.9); conditions: mRNA level, 48 h; actives raise or lower the signal
# Method in brief: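 Differentiated HepaRG cells in serum-free induction medium exposed 48 h in duplicate to 8 half-log concentrations, top 100 uM, 0.5% DMSO. TP53 mRNA by TaqMan qRT-PCR (Fluidigm), normalized to ACTB, GAPDH, POLR2A; fitted bidirectionally versus DMSO.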
# [2] = read-out: UDP glucuronosyltransferase (UGT1A1), UGT1A1 (gene 54658); assay: LTEA_HepaRG_UGT1A1: Life Technologies and Expression Analysis (LTEA) Assay for UDP glucuronosyltransferase (UGT1A1) using HepaRG (AID 2283538; active means hit-call score of the fitted dose curve at least 0.9, where 1 is the maximum; inactive means score below 0.9); conditions: mRNA level, 48 h; actives raise or lower the signal
# Method in brief: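 Readout is UGT1A1 transcript level by qRT-PCR, normalized to three housekeeping genes, after 48 h chemical treatment of HepaRG cells. Concentrations ran from 100 uM down in half-log steps with 0.5% DMSO, and gain or loss relative to DMSO was fitted.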
# [3] = read-out: UDP glucuronosyltransferase (UGT1A6), UGT1A6 (gene 54578); assay: LTEA_HepaRG_UGT1A6: Life Technologies and Expression Analysis (LTEA) Assay for UDP glucuronosyltransferase (UGT1A6) using HepaRG (AID 2283539; active means hit-call score of the fitted dose curve at least 0.9, where 1 is the maximum; inactive means score below 0.9); conditions: mRNA level, 48 h; actives raise or lower the signal
# Method in brief: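 Measures mRNA change in HepaRG hepatic cells exposed 48 h to chemicals (eight-point, maximum 100 uM, 0.5% DMSO vehicle) in serum-free induction medium. Expression normalized to endogenous controls; DMSO served as negative control and baseline.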
# [4] = read-out: X-box binding protein 1 (XBP1), XBP1 (gene 7494); assay: LTEA_HepaRG_XBP1: Life Technologies and Expression Analysis (LTEA) Assay for X-box binding protein 1 (XBP1) using HepaRG (AID 2283540; active means hit-call score of the fitted dose curve at least 0.9, where 1 is the maximum; inactive means score below 0.9); conditions: mRNA level, 48 h; actives raise or lower the signal
# Method in brief: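 Eight concentrations (half-log, highest 100 uM, 0.5% DMSO) tested in duplicate on HepaRG cells over 48 h in serum-free induction medium; qRT-PCR of XBP1 normalised to ACTB, GAPDH, POLR2A.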
# [5] = LTEA_HepaRG_LDH_cytotoxicity: Cytotoxicity Assessment in the Life Technologies and Expression Analysis (LTEA) Assay (AID 2283563);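 on AC50: LDH activity released into spent culture medium as a marker of cell death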
# Method in brief: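 Spent-medium LDH after 48 h chemical exposure of HepaRG cells in serum-free induction medium; eight concentrations, half-log dilutions from 100 uM, duplicate wells, fitted upward relative to 0.5% DMSO.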
# [6] = ATG_XTT_Cytotoxicity: Cytotoxicity Assessment in the Attagene TRANS-FACTORIAL HepG2 Assay (AID 2283584)
# Method in brief: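 24 h chemical exposure of reporter-transfected HepG2; XTT signal loss vs DMSO indicates cytotoxicity.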
# [7] = TOX21_p53_BLA_p2_viability: Viability Assessment in the Tox21 HCT-116 p53 Agonism Beta-lactamase Assay, Phase 2 (AID 2283591);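 further: compound exposure lasted 16 h at 37 °C; actives lower the ATP signal meaning cytotoxicity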
# Method in brief: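 HCT-116 p53-bla cells (4000/well) rested 5 h at 37C, then received compounds in DMSO (217-fold dilution) for 16 h at 37C, 5% CO2. After the CCF4 read, CellTiter-Glo was added; ATP luminescence was read after 30 min at room temperature.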
# [8] = target: Cellular tumor antigen p53 (Homo sapiens) (UniProt P04637); assay: TOX21_p53_BLA_p2_ratio: Tox21 HCT-116 p53 Agonism Beta-lactamase Assay, Ratio, Phase 2 (AID 2283592)
# Method in brief: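 Human colon HCT116 cells with an inducible p53 beta-lactamase reporter are exposed to test chemicals for 16 h at 37C. Reporter induction is read as the 460/530 nm emission ratio after CCF4-AM loading, normalized to DMSO.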
# [9] = TOX21_p53_BLA_p3_viability: Viability Assessment in the Tox21 HCT-116 p53 Agonism Beta-lactamase Assay, Phase 3 (AID 2283593);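 further: cells exposed to compound for 16 h before reading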
# Method in brief: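 HCT-116 cells (4000/well) rested 5 h at 37C, then got DMSO compounds by pin tool (217-fold dilution) for 16 h at 37C, 5% CO2. After the bla read, CellTiter-Glo was added and luminescence read at 30 min, room temperature.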
# [10] = target: Cellular tumor antigen p53 (Homo sapiens) (UniProt P04637); assay: TOX21_p53_BLA_p3_ratio: Tox21 HCT-116 p53 Agonism Beta-lactamase Assay, Ratio, Phase 3 (AID 2283596)
# Method in brief: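 HCT116 p53-bla cells (4000/well) given compound in DMSO (217-fold dilution) after 5 h, incubated 16 h at 37C. CCF4-AM substrate 2 h at room temperature; 460/530 nm emission ratio, gain fitted against DMSO.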
# [11] = TOX21_p53_BLA_p4_viability: Viability Assessment in the Tox21 HCT-116 p53 Agonism Beta-lactamase Assay, Phase 4 (AID 2283597);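 further: hits lower the luminescence signal meaning cytotoxicity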
# Method in brief: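 Luminescent ATP readout (CellTiter-Glo, 30 min, room temperature) in the same wells as the p53 bla ratio. HCT116 cells were treated for 16 h at 37C with DMSO-dissolved compounds.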
# [12] = target: Cellular tumor antigen p53 (Homo sapiens) (UniProt P04637); assay: TOX21_p53_BLA_p5_ratio: Tox21 HCT-116 p53 Agonism Beta-lactamase Assay, Ratio, Phase 5 (AID 2283599)
# Method in brief: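 HCT-116 cells carrying a p53-inducible beta-lactamase reporter were seeded at 4000 cells/well and dosed after 5 h with compound in DMSO (217-fold dilution). After 16 h at 37C, CCF4-AM substrate was added for 2 h, and the 460/530 nm emission ratio was scored as gain-of-signal versus DMSO.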
# [13] = TOX21_p53_BLA_p5_viability: Viability Assessment in the Tox21 HCT-116 p53 Agonism Beta-lactamase Assay, Phase 5 (AID 2283600)
# Method in brief: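 Seeded cells (4000/well) settle 5 h before compound addition. Plates then incubate 16 h at 37C, receive FRET substrate for 2 h, and finally CellTiter-Glo, with luminescence measured after a 30 min room-temperature incubation.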
# [14] = target: Cellular tumor antigen p53 (Homo sapiens) (UniProt P04637); assay: TOX21_p53_BLA_p4_ratio: Tox21 HCT-116 p53 Agonism Beta-lactamase Assay, Ratio, Phase 4 (AID 2283601)
# Method in brief: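 HCT116 cells carrying an inducible beta-lactamase reporter were plated at 4000 cells/well, rested 5 h, then exposed to compounds in DMSO (217-fold dilution) for 16 h at 37C. CCF4-AM substrate was loaded 2 h at room temperature; 460/530 nm emission ratio scored gain-of-signal versus DMSO.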
# [15] = Tanguay_ZF_120hpf_MORT_legacy: (Legacy) Oregon State University Tanguay Lab 120 Hour Post-fertilization zebrafish Assay for Mortality (AID 2283633);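 on AC50: fitted as increase in binary mortality versus DMSO negative control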
# Method in brief: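 Single dechorionated Tropical 5D embryos were held with test chemical (0.64% DMSO final) from 6 to 120 hpf at 28C under foil. Deaths at 24 or 120 hpf were recorded as binary calls, analysed for increase over DMSO controls.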
# [16] = Tanguay_ZF_120hpf_YSE_legacy: (Legacy) Oregon State University Tanguay Lab 120 Hour Post-fertilization zebrafish Assay for Yolk Sac Edema (AID 2283634)
# Method in brief: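 Single dechorionated embryos were held in sealed plates at 28C with test chemical (0.64% DMSO final) from 6 hpf until 120 hpf. Edema of the yolk sac was then recorded as a binary endpoint; non-mortality endpoints were skipped for dead embryos.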
# [17] = Tanguay_ZF_120hpf_AXIS_legacy: (Legacy) Oregon State University Tanguay Lab 120 Hour Post-fertilization zebrafish Assay for Body Axis Malformation (AID 2283635);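 on AC50: potency for an increased fraction of larvae scored with body axis malformation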
# Method in brief: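 Each dechorionated embryo was exposed alone from 6 hpf, with DMSO at 0.64% (vol/vol) and trimethyltin chloride 5 uM as positive control. Axis malformation was recorded at 120 hpf unless the embryo had died.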
# [18] = Tanguay_ZF_120hpf_EYE_legacy: (Legacy) Oregon State University Tanguay Lab 120 Hour Post-fertilization zebrafish Assay for Eye Malformation (AID 2283636);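 further: binary presence or absence of eye malformation scored by brightfield in 120 hpf larvae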
# Method in brief: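 Dechorionated wild-type Tropical 5D zebrafish embryos were exposed statically from 6 hpf, one per well, to 120 hpf at 28C in sealed, foil-covered plates with 0.64% DMSO. Eye malformation was scored present/absent by brightfield microscopy against DMSO controls.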
# [19] = Tanguay_ZF_120hpf_SNOU_legacy: (Legacy) Oregon State University Tanguay Lab 120 Hour Post-fertilization zebrafish Assay for Snout Malformation (AID 2283637)
# Method in brief: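 Tropical 5D wild-type zebrafish embryos, dechorionated with pronase at 4 hpf, were exposed singly from 6 hpf to 120 hpf statically at 28C in 0.64% DMSO. Snout malformation was scored present/absent by brightfield microscopy, fitted against DMSO.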
# [20] = Tanguay_ZF_120hpf_JAW_legacy: (Legacy) Oregon State University Tanguay Lab 120 Hour Post-fertilization zebrafish Assay for Jaw Malformation (AID 2283638);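 on AC50: active means more embryos with jaw malformation than DMSO controls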
# Method in brief: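 Wild-type 5D embryos, chorion removed at 4 hpf, dosed singly from 6 hpf; 28C static, sealed, foil-covered, to 120 hpf. Endpoint: jaw defect yes/no (brightfield); mortality excludes scoring.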
# Chain of Cellular tumor antigen p53 (Homo sapiens) (P04637 whole entry, looked up): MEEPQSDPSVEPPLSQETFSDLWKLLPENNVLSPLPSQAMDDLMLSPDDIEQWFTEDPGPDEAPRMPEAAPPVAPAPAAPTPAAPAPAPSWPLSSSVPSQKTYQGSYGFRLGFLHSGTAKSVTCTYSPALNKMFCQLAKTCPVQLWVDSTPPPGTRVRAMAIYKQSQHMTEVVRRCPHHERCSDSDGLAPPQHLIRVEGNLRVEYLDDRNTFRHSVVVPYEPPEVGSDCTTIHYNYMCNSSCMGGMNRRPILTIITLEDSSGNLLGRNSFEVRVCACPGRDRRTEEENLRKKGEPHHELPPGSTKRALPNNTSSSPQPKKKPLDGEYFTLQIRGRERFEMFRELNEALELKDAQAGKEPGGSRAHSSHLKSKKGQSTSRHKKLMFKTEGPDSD
structure (smiles),measurement,setting,value
CC(C)(O)C(=O)Nc1ccc([N+](=O)[O-])c(C(F)(F)F)c1,AC50,[1],0.0309 µM (active)
same,outcome,[2],inactive
same,outcome,[3],inactive
same,AC50,[4],0.0212 µM (active)
same,outcome,[5],inactive
same,outcome,[6],inactive
same,outcome,[7],inactive
same,AC50,[8],69.3 µM (active)
same,outcome,[8],inactive
same,outcome,[9],inactive
same,outcome,[10],inactive
same,outcome,[11],inactive
same,outcome,[12],inactive
same,outcome,[13],inactive
same,outcome,[14],inactive
same,outcome,[15],inactive
same,outcome,[16],inactive
same,AC50,[17],6.35 µM (active)
same,AC50,[18],21.7 µM (active)
same,AC50,[19],7.43 µM (active)
same,AC50,[20],23.1 µM (active)
CCC(=O)O[C@H]1CC[C@H]2[C@@H]3CCC4=CC(=O)CC[C@]4(C)[C@H]3CC[C@]12C,outcome,[1],inactive
same,outcome,[3],inactive
same,outcome,[4],inactive
same,outcome,[5],inactive
same,outcome,[6],inactive
same,AC50,[7],70.4 µM (active)
same,outcome,[7],inactive
same,AC50,[8],87.7 µM (active)
same,outcome,[8],inactive
same,AC50,[9],82 µM (active)
same,outcome,[9],inactive
same,outcome,[10],inactive
same,outcome,[12],inactive
same,outcome,[13],inactive
same,outcome,[15],inactive
same,outcome,[16],inactive
same,outcome,[17],inactive
same,outcome,[18],inactive
same,outcome,[19],inactive
same,outcome,[20],inactive
O=C(NC(=O)c1cc(F)c(F)cc1Cl)Nc1cc(F)ccc1N1CCC(C(=O)O)CC1,outcome,[1],inactive
same,outcome,[2],inactive
same,outcome,[3],inactive
same,outcome,[4],inactive
same,outcome,[5],inactive
same,outcome,[7],inactive
same,outcome,[8],inactive
same,outcome,[9],inactive
same,outcome,[10],inactive
same,outcome,[11],inactive
same,outcome,[14],inactive
same,outcome,[15],inactive
same,outcome,[16],inactive
same,outcome,[17],inactive
same,outcome,[18],inactive
same,outcome,[19],inactive
same,outcome,[20],inactive
Oc1ccc(Cl)cc1Cl,outcome,[1],inactive
same,outcome,[2],inactive
same,outcome,[3],inactive
same,outcome,[4],inactive
same,outcome,[5],inactive
same,outcome,[7],inactive
same,outcome,[8],inactive
same,outcome,[9],inactive
same,outcome,[10],inactive
same,outcome,[11],inactive
same,outcome,[12],inactive
same,outcome,[13],inactive
same,outcome,[14],inactive
same,outcome,[15],inactive
same,outcome,[17],inactive
same,outcome,[18],inactive
same,outcome,[19],inactive
same,outcome,[20],inactive
CC(C)(c1ccccc1)c1ccc(O)cc1,outcome,[1],inactive
same,outcome,[2],inactive
same,outcome,[3],inactive
same,outcome,[4],inactive
same,AC50,[5],76.7 µM (active)
same,outcome,[6],inactive
same,AC50,[7],80.1 µM (active)
same,outcome,[7],inactive
same,AC50,[8],74 µM (active)
same,outcome,[8],inactive
same,outcome,[9],inactive
same,outcome,[10],inactive
same,AC50,[11],71 µM (active) and 65.8 µM (active)
same,AC50,[12],73.1 µM (active)
same,outcome,[12],inactive
same,outcome,[13],inactive
same,AC50,[14],81.7 µM (active) and 70.4 µM (active)
same,AC50,[15],19.1 µM (active)
same,outcome,[17],inactive
same,outcome,[18],inactive
c1ccc(-c2ccccc2)cc1,outcome,[1],inactive
same,outcome,[2],inactive
same,outcome,[3],inactive
same,outcome,[4],inactive
same,outcome,[5],inactive
same,outcome,[7],inactive
same,outcome,[8],inactive
same,outcome,[9],inactive
same,outcome,[10],inactive
same,outcome,[12],inactive
same,outcome,[13],inactive
same,outcome,[14],inactive
same,outcome,[15],inactive
same,outcome,[16],inactive
same,outcome,[17],inactive
same,outcome,[18],inactive
same,outcome,[20],inactive
